# Screens as filed in PubChem BioAssay.
# An excerpt weighted towards active compounds, which were near 7.9% of everything screened.
# FMDV inh: antivirals against foot and mouth disease virus; Potency, µM (series often up to 57.9 µM), for inactives: top-dose activity change, negative = inhibition, most hits filed as inhibitors; FMDV antiviral cell-based qHTS; 410,000 compounds, 1.2% hits; calls by dose curve; tested in HEK293T cells; further: read-out not given here; potency means the concentration at half of the fitted maximal effect; nearly all actives have a fitted effect of over 45% in size
# Lassa entry inh: Lassa virus entry inhibition; Lassa virus pseudotype entry inhibition, cell reporter; Potency, µM (highest dose often 37.9 µM), for inactives: at the highest dose activity change, negative = inhibition, actives largely listed as inhibitors; 300,000 compounds, 1.2% hits; AID 540256; calls by dose curve; tested in HEK293 cells; further: potency means the concentration at half of the fitted maximal effect; nearly all actives have a fitted effect of over 50% in size
# HCMV inh: human cytomegalovirus inhibition. HFF cells, HCMV-luciferase reporter, 72 h; active compounds read low. activity change, negative = inhibition, % at 57.5 µM. 410,000 compounds, 4.5% hits; in the data active means activity change below about -60%; inconclusive means no clear call, values can overlap the other calls; inactive means above about -39%
#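 HFF cells seeded 16 h at 37C, treated with compounds, infected with luciferase-reporter HCMV at MOI 1 PFU/cell; luciferase read at 72 h post infection, normalized to buffer-only and Salinomycin controls.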
# MARV entry inh: blocks Marburg virus binding to or entry into cells | Marburg virus pseudotyped entry inhibition, cell reporter | Potency, µM (top dose mostly 37.8 µM), for the others: at the highest dose activity change, negative = inhibition, usual class: inhibitors | 300,000 compounds, 1.8% hits; calls by dose curve; tested in HEK293 cells; further: potency means the concentration at half of the fitted maximal effect
# HCV inhibitor: HCV inhibition. 340,000 compounds, 3.4% hits. Potency, µM (top dose mostly 41.8 µM), without a hit: at the highest dose activity change, negative = inhibition, actives largely listed as inhibitors. Huh7.5.1 HCVcc-Cre infection, luciferase reporter, 44 h; active means well fitted inhibition curve with a large enough effect; inconclusive means small, poorly fitted or top-dose-only effect, or another doubt; inactive means no such curve, though single readings can be large or run the other way; further: potency means the concentration at half of the fitted maximal effect
#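 After 44 h co-culture of compound, cells and HCVcc-Cre (~0.5 moi), substrate is added for 15 min at room temperature and luciferase measured over 15 sec. Cells were seeded at 1,000/well and pre-cultured 4 h.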
# * = called active by the depositor; ? = inconclusive; · = no result given; [ ] = dose if it differs, or a comment. On the % scale 0 is the no-effect control and ±100 the full control effect.
SMILES,FMDV inh,Lassa entry inh,HCMV inh,MARV entry inh,HCV inhibitor
COc1cc(-c2cnc3ccccc3c2)cc2c1OCCN(S(=O)(=O)C[C@]13CC[C@H](CC1=O)C3(C)C)C2,-1%,·,·,·,·
COc1ccc(Oc2nc3c(c(=O)n(C)c(=O)n3C)n2C)cc1,-10%,·,-37,·,0%
O=c1oc2c(O)c(O)cc3c(=O)oc4c(O)c(O)cc1c4c23,-24%,?,·,4.1µM*,-8%[8.37 µM]
CCOC(=O)C1(Cc2cccc(Cl)c2)CCCN(C(=O)c2cccc(C)n2)C1 (centres undefined),-14%,?,1,7.1µM*,18µM*
COc1cc(/C=N/NC(=O)c2ccc3ccccc3c2)ccc1Oc1ccc([N+](=O)[O-])cn1,?,-27%,?,-11%[46.1 µM],3.5µM*
Cc1cccc(C)c1OCC(=O)Nc1cccc(S(=O)(=O)N2CCCCCC2)c1,-14%,·,18,·,·
COC(=O)[C@]12CCCCC=C1N(Cc1cccc3ccccc13)C(=O)[C@H](CC(=O)NCC13CC4CC(CC(C4)C1)C3)C2,-14%,·,-85*,·,·
O=C(Cc1ccc(Cl)cc1)c1c[nH]c(C(=O)NCc2cccnc2)c1,7.9µM*,·,25,·,?
COc1cc2oc3ccc(C#Cc4ccc(N)cc4)cc3c(=O)c2cc1OC,7%,·,65,·,13µM*
Cc1ccc(C(=O)NCC(=O)N2CCN(c3ccccc3O)CC2)s1,-21%,·,33,·,·
COc1cc(-c2nc3oc4ccccc4c(=O)c3c(=O)n2Cc2ccco2)cc(OC)c1OC,0%,6.3µM*,-11,7.9µM*,-16%
O=C(c1ccc([N+](=O)[O-])cc1)N1CCc2ccccc2C1,5%,7%,-68*,3%[46.1 µM],9%
CCN(CC)CC(=O)Nc1cccc(S(=O)(=O)N2CCCC2)c1,-12%,-16%,-91*,-3%[46.1 µM],?
Cc1ccc(C(C)(C)C)cc1S(=O)(=O)N1CCC(C(=O)N2CCN(c3ccc(O)cc3)CC2)CC1,?,2.8µM*,?,?,?
CCOC(=O)c1c(-c2ccccc2)[nH]c2ccc(C)cc12,·,·,-16,·,·
O=C(Nc1ccccc1)c1ccc(S(=O)(=O)N2CCOCC2)cc1,0%,2%,-11,10%,8%
Cc1ccc(S(=O)(=O)c2c(Nc3cc(F)ccc3F)sc(C(=O)c3ccc(F)cc3)c2N)cc1,?,?,-65*,?,·
CN(Cc1ccccc1)c1nc(N)nc(Cl)c1C=O,?,-2%,-29,?,4µM*
Cc1cc(OCC(=O)Nc2cccc(S(=O)(=O)N3CCCC3)c2)ccc1Cl,0%,?,-13,5µM*,?
COC(=O)c1scc(C#N)c1N/N=C(\C#N)S(=O)(=O)c1ccc(Cl)cc1,14µM*,?,-97*,?,?
CC(C)[C@H](NC(=O)OCc1ccccc1)C(=O)N[C@H](C=O)Cc1ccccc1,8%,7%,·,0.65µM*,·
COc1cc(C2CC(c3cccs3)=NN2C(=O)CCl)ccc1OC(F)F (centres undefined),16µM*,?,-97*,?,11µM*
CN1CCN(c2ccc(CNC(=O)c3cccc4c(-c5ccc(F)c(F)c5)coc34)cc2)CC1,-18%,·,·,·,·
Cc1ccc(C)c(N2CCN(S(=O)(=O)c3cc4c(cc3C)NC(=O)CO4)CC2)c1,0%,·,13,·,20%
COc1cc(/C=N/NC(=O)c2cc(-c3ccccc3OC(C)C)nc3ccccc23)ccc1O,?,5.8µM*,-21,4.6µM*,-12%
SMILES,FMDV inh,Lassa entry inh,HCMV inh,MARV entry inh,HCV inhibitor
CC(C)(C)NS(=O)(=O)c1ccc(CCC(=O)Nc2cc(Cl)ccc2Oc2ccccc2)cc1,?,?,17,8.9µM*,8.9µM*
COc1ccc2nc(C)cc(SCC(=O)N/N=C/c3ccc(O)cc3O)c2c1,?,?,-21,?,13µM*
O=[N+]([O-])c1cc(-c2nc(-c3ccccc3)no2)ccc1N1CCCCC1,-15%,3%[46.1 µM],-88*,4%[46.1 µM],·
CNC(=O)Oc1ccc2ncccc2c1,-15%,9%,-23,10%,4%
Cc1c(NC(=O)C(C)OC(=O)c2ncc(Cl)c(Cl)c2Cl)c(=O)n(-c2ccccc2)n1C (centres undefined),-27%,-6%,5,-6%,11%
COc1cccc(CN2C(=O)C(C)Oc3ccccc32)c1 (centres undefined),-9%,0%[46.1 µM],-6,-11%[46.1 µM],15%
COc1cc(SC)ccc1C(=O)OCC(=O)N1CC(=O)Nc2ccccc21,17%,-3%,7,-1%,10µM*
CC1C(=O)N(Cc2ccc([N+](=O)[O-])cc2)c2ccccc2N1C(=O)c1c(F)cccc1F (centres undefined),35µM*,?,?,?,?
COc1nc(N=C(N)N)nc2ccc(C)cc12,·,·,-102*,-6%,?
CCCC/C(O)=C/c1nc2ccccc2[nH]c1=O,14%,5%,-79*,17%,3%
Cc1ccc(O)c(N=NC2=C(O)CC(C)(C)CC2=O)c1,22%,?,-101*,10µM*,?
COc1ccc2c(c1OC)C(=O)OC2,-3%,·,0,·,11%
C/C(=N/NC(=O)c1ccccn1)c1ccc(O)cc1,0%,·,73,·,23%
CCOc1ccc(C(=O)Nc2ccccc2N2CCOCC2)cc1,-19%,-11%,?,3%[46.1 µM],-14%
CN(C)CC[C@@H](c1ccccc1)c1ccccn1,·,·,·,-8%,·
CCCN=C(C)C1=C(O)c2ccccc2C1=O,17%,?,6,?,0%
CCN(CC)C(=O)CN(c1cc2c(cc1OC)oc1ccccc12)S(=O)(=O)c1ccccc1,16%,?,24,10µM*,10µM*
CC(=O)c1ccc(NC(=O)CN(C)S(=O)(=O)c2cc3c(cc2C)NC(=O)CO3)cc1,-13%,-1%[46.1 µM],-3,·,·
C[C@H](CO)N1C[C@H](C)[C@@H](CN(C)S(=O)(=O)c2cccs2)OCc2cnnn2CCCC1=O,-20%,·,0,·,·
COc1ccc(CN2CCCC(n3cc(C(=O)N4CCCCC4)nn3)C2)c(OC)c1C (centres undefined),-4%,·,·,·,·
Cc1ccc(NC(=O)CSCC(=O)Nc2cccc(S(=O)(=O)N3CCCCCC3)c2)cc1,-30%,·,-39,·,13µM*
Cc1noc(C)c1CC(=O)N1CCOc2c(cc(-c3nc4ccccc4s3)cc2OC2CCOC2)C1 (centres undefined),-9%,·,·,·,·
CCOC(=O)c1cc(-c2ccccc2)n(-c2cccc(C(=O)Nc3cccc(C(C)=O)c3)c2)c1C,-10%,-31%[46.1 µM],0,·,·
CC(C)(CO)CNc1ccn2nccc2n1,-4%,·,-70*,·,·
CSc1ccc(CNC(=O)C2CCCN(S(=O)(=O)N(C)c3ccc(F)cc3)C2)cc1 (centres undefined),?,·,-61*,-7%[46.1 µM],·
